Kir21 inh = inhibitors of mouse Kir2.1 inward-rectifier potassium channel | B-score at 10 µM | AID 1672, 2009 | 310,000 compounds, 0.85% hits | HEK293-Kir2.1, FluxOR thallium flux fluorescence; stronger effect = lower value;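 active = fluorescence ratio B-score at or below minus 3 SD of library scores, with starting-brightness B-score within 2 SD, cut at about -4.2 in these data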;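 also: channel flux triggered by added potassium and thallium sulfate stimulus; B-score of peak minus minimum fluorescence over baseline after thallium stimulus; more negative B-score means stronger Kir2.1 block with less thallium influx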
CHT block = inhibitors of human choline transporter CHT | High affinity choline transporter 1 (Homo sapiens), Q9GZV3 | CHT-expressing cells, membrane potential dye, choline response; stronger effect = lower value | B-score at 10 µM | 310,000 compounds, 0.86% hits;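 active = B-score over 3 SD under the library average, and starting fluorescence ratio not unusually high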;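 also: choline stimulus applied at its EC90 after an EC20 pre-addition; B-score computed on integrated fluorescence ratio after choline addition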
Target sequence (Q9GZV3 whole entry, looked up): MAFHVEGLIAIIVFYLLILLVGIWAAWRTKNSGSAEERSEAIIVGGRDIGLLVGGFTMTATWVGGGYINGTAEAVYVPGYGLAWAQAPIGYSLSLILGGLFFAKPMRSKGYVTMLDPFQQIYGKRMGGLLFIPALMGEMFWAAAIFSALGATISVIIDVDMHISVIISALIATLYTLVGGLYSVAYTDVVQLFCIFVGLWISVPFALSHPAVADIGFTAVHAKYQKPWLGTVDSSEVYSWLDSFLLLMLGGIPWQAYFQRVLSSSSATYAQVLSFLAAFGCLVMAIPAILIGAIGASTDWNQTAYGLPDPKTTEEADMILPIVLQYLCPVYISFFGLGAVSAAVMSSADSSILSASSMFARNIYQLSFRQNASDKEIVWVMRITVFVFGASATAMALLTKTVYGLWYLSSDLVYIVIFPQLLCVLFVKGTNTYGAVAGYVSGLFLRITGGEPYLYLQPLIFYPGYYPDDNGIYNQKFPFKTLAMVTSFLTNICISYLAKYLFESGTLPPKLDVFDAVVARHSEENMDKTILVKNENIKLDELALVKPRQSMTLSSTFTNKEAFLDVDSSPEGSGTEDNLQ
CHT allo act = CHT positive allosteric modulators, primary screen, cell-based, membrane potential dye, choline EC20 | High affinity choline transporter 1 (Homo sapiens), Q9GZV3 | CHT-expressing cells; stronger effect = higher value; LV-AA mutant CHT in HEK293 cells | B-score at 10 µM | 310,000 compounds, 0.49% hits | AID 488977, 2010;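 active = initial fluorescence not abnormally high and integrated response B-score, plate-corrected, over 3 SD above library mean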
TAG inh = inhibitors of triacylglycerol accumulation, primary screen, cell-based, uHTS, fluorescence, H9c2 | AID 651582, 2012 | H9c2 cells, Nile Red lipid (TAG) fluorescence; cells loaded with 200 µM oleic acid | 230,000 compounds, 0.66% hits | inhibition, % at 12.5 µM;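 active = pattern-corrected inhibition of lipid staining of at least 50% with the nuclear-stain viability signal not falling by more than 50%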;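 also: 0% = DMSO wells and 100% = triacsin C control wells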
Numbers without * were called inactive; i = inactive; x = no result shown. A selection: hits, their analogues and other compounds. The true share with any hit is near 2%.

SMILES | Kir21 inh | CHT block | CHT allo act | TAG inh
Cc1ccc(NC(=S)NNC(=O)c2ccc(N3CCOCC3)c([N+](=O)[O-])c2)cc1Cl | 0.98 | i | i | x
COc1ccc(-c2csc(N(CCCN(C)C)C(=O)c3ccccc3F)n2)cc1 | -1.22 | i | i | x
CCC(=O)N(C)C[C@@H]1Oc2ncc(Br)cc2C(=O)N([C@H](C)CO)C[C@H]1C | x | x | x | -23.9
CC1(C(=O)NS(=O)(=O)C2CC2)CCN(C(=O)c2cccc(OC(F)(F)F)c2)C1 (stereo unspecified) | x | x | x | -1.1
CC(C)[C@H]1C(=O)Nc2ccccc2N1C(=O)N[C@@H](Cc1ccccc1)C(=O)N[C@@H](Cc1ccccc1)C(=O)O | -0.94 | i | i | x
CCOC(=O)Cn1c(=N)n(CCOc2ccc3ccccc3c2)c2ccccc21 | -10.9* | i | i | 17.3
CC1(C)CC(=O)C=C(N2CCNCC2)C1 | 1.85 | i | i | -8.8
C/C(=N\NC(=O)c1cc(C)nc2ccccc12)c1ccccn1 | x | x | x | 4.3
CC(C)N1CCC1(C)C(=O)Nc1ccccc1OC(F)F (stereo unspecified) | x | x | x | -18.9
C=CC(=O)Nc1ccc(CN2C(=O)N(c3c(Cl)c(OC)cc(OC)c3Cl)Cc3cnc(NCCCCN(CC)CC)nc32)cc1 | x | x | x | 66.3*
COc1ccc(Nc2ncnc3c2oc2ccccc23)cc1 | -0.86 | i | i | -13.0
CC1=NNC(=O)C1C(c1ccc(F)cc1)C(C#N)C#N (stereo unspecified) | -4.3* | i | i | -4.2
COc1ccc(NC(=O)COc2ccc(C(=O)NC3CCCc4ccccc43)cc2OC)cc1 (stereo unspecified) | -1.08 | i | i | x
CCOc1ccc(-n2c(C)cc(C(=O)CCl)c2C)cc1 | 0.04 | i | i | 59.0*
CC(NC(=O)/C(C#N)=C/c1ccco1)c1ccccc1 (stereo unspecified) | 0 | i | i | -2.6
Cc1ccc(NC(=O)CNC2CCS(=O)(=O)C2)cc1C (stereo unspecified) | 1.17 | x | x | -8.2
CC(C)(C)OC(=O)N1CCC[C@H]1c1nnc(SCc2ccc(Cl)cc2Cl)o1 | -3.3 | i | i | -10.8
CCN(C1CCCCC1)S(=O)(=O)c1ccc(OC)c(C)c1 | -5.39* | i | i | -12.6
O=[N+]([O-])c1ccc(NN=Cc2cccc3ccccc23)cc1 | x | x | x | 1.7
O=C(/C=C/c1ccc2c(c1)OCO2)c1cccnc1 | -5.23* | i | i | x
COc1ccc(CC(=O)NCC(=O)N/N=C/c2ccc(C)o2)cc1 | 1.75 | i | i | 3.1
Cc1ccc2c(C)c(C(=O)NCCN3CCCC(O)C3)oc2c1C (stereo unspecified) | 1.24 | i | i | x
CCOc1ccc(-n2c(SCC(=O)c3c(N)n(C)c(=O)n(C)c3=O)nnc2-c2cccnc2)cc1 | 0 | i | i | x
O=C(O)c1cccc(-n2nnnc2SCc2ccccn2)c1 | -2.06 | i | i | -29.4
CC1CCCC(C)N1C(=O)CSCc1ccc(Cl)cc1 (stereo unspecified) | -4.94* | i | i | x
SMILES | Kir21 inh | CHT block | CHT allo act | TAG inh
Cc1cc(C)nc(SCc2ccc(C(=O)N/N=C/c3ccccn3)cc2)n1 | -1.18 | i | i | 0.5
N=c1c2c(-c3ccccc3)c(-c3ccccc3)n(Cc3ccco3)c2ncn1Cc1ccccc1 | -5.91* | i | i | -23.0
O=C(NCCCn1ccnc1)c1cc(-c2ccc(Cl)cc2)nc2ccccc12 | 0.07 | i | i | 15.5
CC(C)CC(=O)Nc1nnc(SCC(=O)NCc2ccc3c(c2)OCO3)s1 | -0.67 | i | i | -6.8
CC(=O)c1ccc(S(=O)(=O)N(CC(=O)NC2CC2)Cc2ccc(F)cc2)cc1 | x | x | x | 15.1
O=C(CN1CCCCC1)Nc1ccccc1Oc1ccccc1 | -5.56* | i | i | -3.5
Oc1ccc(Cl)cc1Cc1cc(Cl)ccc1O | -5.98* | i | i | -13.6
CCOC(=O)CS(=O)(=O)c1nc(-c2ccc(F)cc2)cc(C(F)(F)F)n1 | -4.48* | i | i | 18.4
OCC(O)CN1CCCC1 (stereo unspecified) | -0.75 | i | i | 5.9
CCOC(=O)c1c(C)[nH]c(C)c1C(=O)CSc1nc2ccccc2n1CC | -5.34* | i | i | x
CC(CC(=O)N(C)CC(=O)Nc1ccc(N2CCOCC2)cc1)c1ccccc1 (stereo unspecified) | -0.01 | i | i | -11.8
CC(=NNC(=S)N1CC2CCC(CC2)C1)c1cccc(C)n1 | x | x | x | 53.2*
CC1CCc2nn(CC(=O)NCCCN3CCCC3=O)cc2C1 (stereo unspecified) | -1.42 | i | i | 3.8
CCCCCCCCCn1c2c(c(=N)c3c1CCC3)CCCC2 | -14.7* | x | x | x
COc1ccc(/C=C2/SC(=S)N(NS(=O)(=O)c3ccc(C)cc3)C2=O)cc1 | 1.25 | -5.6* | i | x
COc1ccc(-n2c3c(c(=O)[nH]c2=O)C(NC(C)=O)(C(F)(F)F)C(=O)N3)cc1 (stereo unspecified) | 1.38 | i | i | -5.0
Cc1ccc(C(C)(C)C)cc1S(=O)(=O)N1CCC(C(=O)N2CCN(c3ccc(O)cc3)CC2)CC1 | x | x | x | -37.1
OCCNc1ncnc2c1c(-c1ccccc1)c(-c1ccccc1)n2Cc1ccco1 | 0.61 | i | i | 17.1
COc1cc(-c2noc(C)c2/C=C/c2ccc(OC(C)=O)cc2)cc(OC)c1OC | 0.15 | i | i | 44.4
Cc1ccc(N(CC(=O)N/N=C/c2cc(C)n(-c3ccccc3C)c2C)S(C)(=O)=O)cc1 | 0 | -6.99* | i | x
O=C(CN1CC[n+]2c(-c3cccs3)csc21)c1ccc(-c2ccccc2)cc1 | -0.69 | i | i | -4.3
CCc1c(O)c(-c2ccccc2)c(=O)n(-c2ccccn2)c1-c1ccccc1 | 1.05 | i | i | -1.4
CCOC(=O)c1ccccc1NC(=O)c1cccs1 | x | i | i | x
CC(Oc1ccc(Cl)cc1Cl)C(=O)N(C)c1ccccc1 (stereo unspecified) | -6.38* | i | i | x
Cc1cc(S(=O)(=O)Nc2ccc3cn[nH]c3c2)c(C)cc1Cl | -5.19* | i | i | x
SMILES | Kir21 inh | CHT block | CHT allo act | TAG inh
c1ccc(C2(CNc3ccccn3)CCCC2)cc1 | -4.4* | i | i | x
CCN(CC)CCN1c2ccccc2Sc2ccccc21 | -4.67* | i | i | 1.8
Cc1ccc(-n2cc(CN3CCNC(=O)CC3)c(-c3cccc(C)c3)n2)cc1 | 0 | i | i | 7.0
COc1ccc2c(c1)N(S(=O)(=O)c1ccccc1)CCC2=O | -6.51* | i | i | x
CC(=O)N(CCC(c1ccccc1)c1ccco1)Cc1cccs1 (stereo unspecified) | -8.84* | i | i | -6.1
Cc1ccc(-n2nc3c(=O)n(C(C)C(=O)NCCc4cccs4)nc(C)c3c2C)cc1 (stereo unspecified) | -0.55 | -5.54* | i | x
CN(C)C1(CNC(=O)C2CCN(S(=O)(=O)c3cc(Cl)ccc3Cl)CC2)CCCCC1 | -0.01 | i | i | 14.3
NCC12CC3CC(C1)CC(c1ccc(Cl)cc1)(C3)C2 | -10.2* | i | i | 46.7
COc1cc(Cl)c(C)cc1NC(=O)Cc1cccs1 | -1.83 | i | i | x
OCC1(Cc2ccc(F)cc2F)CCCN(Cc2ccc(Cl)cc2)C1 (stereo unspecified) | -9.43* | i | i | x
COc1ccc(CC(=O)N(c2ccccc2)c2nc(C)cs2)cc1 | -5.54* | i | i | x
COc1cc(-c2n[nH]c(=S)n2C(C)c2ccccc2)cc(OC)c1OC (stereo unspecified) | -4.33* | i | i | x
COC(=O)c1n[nH]n(-c2cc(Cl)cc(Cl)c2)c1=O | -0.69 | i | i | -8.4
